# Results from PubChem BioAssay AID1259240 (Keith Lab, Institute of Cancer Science, University of …, 2017).
# Values without a mark were called inactive. The source made the active and inactive calls. Rule as the data show it: active = fold change mostly below about -2 (no sharp cut-off); inactive = mostly above about -1.8.
# Assay: modulation of TERT promoter-driven luciferase – cell-based, luciferase reporter, human, primary screen (AID 1259240)
# Conditions: A2780 TERT promoter luciferase reporter, 16 h; at 20 µM, fold versus average of vehicle-only wells
row,SMILES,fold change
1,FC(F)(F)c1cccc2c1[nH]c1nc3ccccc3nc12,-1.1
2,NCCn1c(-c2cccnc2)n[nH]c1=S,-1.19
3,Cc1cc(NC(=O)c2onc(C)c2Cl)n(-c2ccccc2)n1,1.18
4,Cc1cc(C)c2sc(-c3ccccc3)cc(=O)c2c1,-37 (active)
5,Nc1ncnc2c1nc1n2CC(O)CS1 (centres undefined),-1.44
6,O=c1cc(-c2cc(Br)cc3c2OCOC3)oc2ccccc12,-1.26
7,CCC(=O)OCCNc1cc(N2CCCC2)c2noc3c2c1C(=O)c1ccccc1-3,2.08 (active)
8,COC(=O)c1[nH]c(=O)c2ccccc2c1O,-1.15
9,Cn1c(SCc2nc(-c3ccccc3)no2)nnc1-c1ccco1,-2.04 (active)
10,CN1CCc2c(sc3c2C(=O)NC(c2cccc(Cl)c2Cl)N3)C1 (centres undefined),-1.43
11,Cc1cc(C)n2c(NC(C)C)c(-c3ccc(C)o3)nc2n1,1.2
12,CCOC(=O)C1CCCN(c2c(NCCCN3CC(C)CC(C)C3)c(=O)c2=O)C1 (centres undefined),-1.02
13,CCOc1cc(C2NC(=O)c3n[nH]c(C)c32)ccc1O (centres undefined),1.27
14,Cn1c(Cc2ccccc2)nn(CN2CCC3(CC2)OCCO3)c1=S,-1.07
15,O=C(c1ccc2c(=O)n3c(nc2c1)CCCCC3)N1CCCCCC1,1.21
16,COc1ccc(Nc2c(-c3ccc(C)o3)nc3ncccn23)cc1OC,-1.44
17,O=C1SC(Nc2ccccc2F)C(=O)N1c1ccccc1 (centres undefined),1.65
18,O=C(O)CN1C(=O)/C(=C\c2cn(Cc3ccc(F)cc3)c3ccccc23)SC1=S,-1.28
19,COc1ccc(C2CC(c3cccs3)=NN2C(=O)CSc2ncnc3ccccc23)cc1 (centres undefined),1.14
20,COc1ccc(C2=NN3C(C2)c2cc(Cl)ccc2OC3c2cccnc2)cc1 (centres undefined),1.37
21,S=c1nc(-c2ccccc2)n(CCCn2ccnc2)c2c1CCCC2,1.02
22,CC(=O)c1sc2nc(-c3ccc(Br)cc3)cn2c1C,-17 (active)
23,CCN1/C(=C/C=C/c2sc3cc(NC(C)=O)ccc3[n+]2CC)Sc2cc(NC(C)=O)ccc21,-2.62 (active)
24,CN(C)c1nc(C(=O)OCCO)nc(N(C)C)n1,-3.45 (active)
